Data as given in ChEMBL document CHEMBL4513216, “Probing the Open Global Health Chemical Diversity Library for Multistage-Active Starting Points for Next-Generation Antimalarials” (ACS Infect Dis, 2020).
About 8,600 (12%) of roughly 69,000 compounds showed an effect of 50% or more. The sample as a whole holds a higher share of strong results than the screen did.

Each compound was assayed on Plasmodium berghei (assay: Screen against P. berghei liver stage (PbLuc), transformed with Luciferase, at 10uM). Conditions: tested at 10 uM.
Type: functional, HepG2

| Compound | INHIBITION [%] |
| --- | --- |
| COCCNc1cc(C(=O)N2CCOCC2)nc(C)n1 | 8.24 |
| CC(Cc1cccs1)NC(=O)CCn1cccn1 (stereo not given) | 9.14 |
| CN(CCn1cccn1)C1CCCN(Cc2noc(C3CC3)n2)C1 (stereo not given) | 39.7 |
| CC(C)CN1CCc2[nH]cnc2C12CCN(C(=O)c1cncn1C)CC2 | 33.4 |
| CC1(NC(=O)Cc2csc(-c3ccccc3Cl)n2)CCS(=O)(=O)C1 (stereo not given) | 34.6 |
| c1cc(CNCc2ccnc(N3CCCCC3)c2)c2c(c1)OCCCO2 | 70.1 |
| OC1CCN(Cc2ccc(CNc3ncc(Cl)cc3F)cc2)CC1 | 63.7 |
| Cc1nc2ccccc2n1Cc1cc(C(=O)NC2CCOC2)no1 (stereo not given) | 11.1 |
| CN[C@@H]1CCC[C@@H](Oc2ccccc2Oc2ccc(C)cc2)[C@@H]1O | 60.2 |
| CNC(=O)C1Cc2ccccc2CN1C(=O)CC(C)C (stereo not given) | -47 |
| CCNC(=O)[C@@H]1C[C@@H](NC(=O)c2ccc(C)s2)CN1Cc1ccccn1 | 18.9 |
| Cc1cc(C)c(CNC(=O)NCC2COCCO2)c(=O)[nH]1 (stereo not given) | 23.45 |
| Cn1ccnc1CN1CCC2(CC1)CCN(c1ccccc1)C2=O | 16.6 |
| O=C(CN1CC(c2nc(C3CC3)no2)C1)NCc1ccc(F)cc1 | -50.7 |
| CC(=O)NCc1ccc(C(=O)NC2CCc3nc(C)cn3C2)o1 (stereo not given) | 17.945 |
| COc1ccc(-c2ccnc(N)c2)c(C)c1 | 29.1 |
| Cc1cnc(N2CCOC3(CCCN(CC(=O)N(C)C)C3)C2)nc1 (stereo not given) | -29.8 |
| Cc1ccc(-n2cc(C(=O)NCc3nnc4n3CCCCC4)nn2)cc1 | -21.2 |
| CN1CCC(Oc2ccc(NC(=O)c3cccc(Cl)c3)cc2)CC1 | 65.1 |
| c1ccc(-c2cc(CN3CCCCCC3c3ccco3)on2)nc1 (stereo not given) | -15 |
| O=C(c1ccc(N2CCOCC2)nc1)N1CCCC(n2ccnc2)C1 (stereo not given) | 13.05 |
| CCSCC(C)NCc1cn2ccccc2n1 (stereo not given) | -20 |

| Compound | INHIBITION [%] |
| --- | --- |
| CCN(C(=O)C(C)S(=O)(=O)Cc1nc(C)no1)c1ccccc1 (stereo not given) | 26.9 |
| CN1CCN(C(=O)CCCc2ccccc2)CC(O)(Cn2cccn2)C1 (stereo not given) | 26.65 |
| O=C(c1ccoc1)N1CC[C@@H]2[C@@H](CC1)OCCN2c1cccnc1 | 45.8 |
| Cc1ccc(N2CCCC(c3[nH]ncc3Cc3ccccc3)C2)nn1 (stereo not given) | 47.2 |
| O=C(C1=CCCC1)N1CC[C@]2(C[C@H](OCc3cccnc3)CO2)C1 | 16.9 |
| COc1cccc(CN(C)CCCn2cnc3c(N)ncnc32)c1 | 9.84 |
| COc1cccc(-n2cc3[nH]c(=O)[nH]n3c2=O)c1 | 3.68 |
| Cn1cc(C(=O)N2CCC(c3ncc[nH]3)CC2)cn1 | 14 |
| Fc1cccc(N2CCOC3(CCCN(c4nncs4)C3)C2)c1 (stereo not given) | -22.5 |
| COCCc1noc(CN2CCCC2c2c(C)nn(C)c2Cl)n1 (stereo not given) | 5.9 |
| Cc1ccccc1C(=O)N1C[C@@H]2C(CN(C)CCc3ccccn3)[C@@H]2C1 (stereo not given in full) | 55.4 |
| Cc1ccc2cc(C3(O)CCN(C(=O)CSC(C)C)CC3)ccc2n1 | 81.6 |
| NC(=O)C(Nc1ccc(Cl)cc1)c1ccc(F)cc1 (stereo not given) | 4.81 |
| CN1CCO[C@@H]2CN(C(=O)NCc3ccccc3)CC[C@@H]2C1 | 16.8 |
| N#Cc1ccc(F)c(CNc2ccc(F)cc2OCCO)c1 | 10.9 |
| O=C(c1ccccc1F)N1CC2(CCNCC2)c2cc(Cl)ccc21 | -27 |
| COCCCOc1ccc(C(=O)N(C)Cc2cccc(O)c2)cn1 | 38 |
| c1cncc(COCc2nnc3n2CCN(Cc2ccoc2)C3)c1 | 35.1 |
| O=C(NC[C@]12COC[C@H]1CN(C1CCOCC1)C2)c1ccco1 | 38.7 |
| Cc1ccsc1CN(CCN(C)C)C(=O)C1=NNC(=O)CC1 | 67.2 |
| Cc1ccsc1CN(CCCO)Cc1nc2ccccc2[nH]1 | 23.2 |
| O=C(CN1CCc2sccc2C1)Nc1nccs1 | -41.6 |

| Compound | INHIBITION [%] |
| --- | --- |
| COc1c(Cl)cc(Cl)cc1CN1CCC(C(N)=O)C1 (stereo not given) | -11.3 |
| Cc1cccnc1N1CCN(Cc2cc(O)c3cccc(F)c3n2)CC1 | 18.6 |
| CNS(=O)(=O)c1ccc(CN2CCCN(Cc3ccncc3)CC2)cc1 | 55.7 |
| CN(C)CCN1CCCC12CCN(Cc1nccn1C)CC2 | 70.2 |
| c1csc(CN2CCCC3(COCCN(Cc4c[nH]nn4)C3)C2)c1 (stereo not given) | 31.7 |
| CN1CCC(n2nc(CC3CC3)nc2-c2ccc(F)cc2Cl)CC1 | 34.9 |
| COCCOCC(=O)NC1CCN(c2ccccn2)CC1 | 51.3 |
| Cc1c[nH]c(C2CN(Cc3ccccc3C(=O)O)CCO2)n1 (stereo not given) | 26.7 |
| CC(=O)Nc1cccc(CNC(=O)N(C)Cc2ccccc2)c1 | -25 |
| N#Cc1cccc(N2CCOC3(CNCCOC3)C2)n1 (stereo not given) | 32.7 |
| O=C(c1csc(-c2ncccn2)n1)N1CCCC1Cn1cccn1 (stereo not given) | 41.5 |
| CCc1ccc(C(=O)N2CCCC(c3nn[nH]n3)C2)cc1 (stereo not given) | 67.4 |
| CCc1nnsc1C(=O)N1CCOC(c2nc(C(C)C)n[nH]2)C1 (stereo not given) | -2.61 |
| O=C(C1CC(F)(F)C1)N1CC[C@H]2OCC[C@@]2(COCC2CC2)C1 | 39.3 |
| N#Cc1cccc(CS(=O)(=O)NCCC(O)c2ccccc2)c1 (stereo not given) | 24.5 |
| O=C(O)c1nnn(-c2ccc(OC(F)(F)F)cc2)c1-c1ccncc1 | -22.1 |
| Cc1cc(C)n(-c2cncc(NCCNC(=O)C(C)C)n2)n1 | -23.5 |
| c1cc(NCc2ccncc2)nc(C2CCCNC2)c1 (stereo not given) | 18.4 |
| CCc1nc(CNCC2CCCN2c2cccnn2)no1 (stereo not given) | 23.4 |
| CCCc1n[nH]c(C2CN(C(=O)CCc3cscn3)CCO2)n1 (stereo not given) | 25.3 |
| O=C(c1ccc(Cl)cc1)N1CCn2c(nn(-c3ccncc3)c2=O)C1 | 49.9 |
| Cc1nnc(NC(=O)N2CCCCC2CCO)s1 (stereo not given) | 44.3 |

| Compound | INHIBITION [%] |
| --- | --- |
| Cn1cc(CN2CCC(c3[nH]ncc3S(C)(=O)=O)C2)cn1 (stereo not given) | 8.53 |
| Cc1nn(C)c2cn(CC(=O)N3CCN(c4ccccc4)CC3)nc12 | 30.8 |
| O=C(NCc1ccnc(-n2cccn2)c1)C1CC(=O)N(CC2CC2)C1 (stereo not given) | -25.9 |
| CN1CCC(Oc2ccc(NC(=O)c3ccccc3)cc2)CC1 | 21.7 |
| CC(C)C1CC(=O)Nc2c1cnn2Cc1ccco1 (stereo not given) | 7.85 |
| CCOC(=O)CNC(=O)NCc1cccn1Cc1ccccc1 | 40.8 |
| CCCOCC(=O)NC1CCc2nc(C)cn2C1 (stereo not given) | 1.58 |
| Cn1cnnc1C1CCN(C(=O)CCOc2ccc(Cl)cc2)CC1 | 11.9 |
| Cc1ccccc1CNc1ccc(S(N)(=O)=O)c(C(F)(F)F)c1 | 93.4 |
| CN(C)c1nc2c(c(N3CCC(O)CC3)n1)CN(CC(C)(C)C)CC2 | 22.4 |
| N#Cc1c(N)nc2c(c1-c1c[nH]nc1C1CCCCC1)COCC2 | 11.5 |
| O=C(c1cccnc1)N1CCCC1C1CCN(Cc2ccccc2)CC1 (stereo not given) | 73.6 |
| CC[C@@H]1C[C@H](C(F)(F)F)n2nc(C3CCN(S(=O)(=O)CC)CC3)cc2N1 | 46 |
| O=C1CN(CC2CC2)Cc2nc(NCCc3ccccn3)sc21 | 23.4 |
| CN(C)C(=O)N1CCN(CCCc2ccccc2)[C@H]2CS(=O)(=O)C[C@H]21 | -11.5 |
| CCn1nc(C)c(CCNC(=O)C2CCCN(C(C)=O)C2)c1C (stereo not given) | -20.2 |
| CCCn1nc2c(cc1=O)CN(CCS(C)(=O)=O)CC2 | 70.1 |
| COc1cc(N2C[C@H]3CN(CC(=O)N(C)C)C(=O)[C@H]3C2)ncn1 | 42.3 |
| Cc1cn2cc(-c3nc4c([nH]3)CCCNC4=O)nc2s1 | -54.3 |
| CC(=O)NS(=O)(=O)c1ccc2c(c1)N(C)CCC2 | -56.6 |
| CC(C)n1cc(C(=O)N2CCC(n3cc(C(C)(C)C)nn3)CC2)cn1 | 29.8 |
| Nc1nnc(CCCn2nnc(-c3ccccc3F)n2)s1 | 44.7 |

| Compound | INHIBITION [%] |
| --- | --- |
| Cc1[nH]c2ccccc2c1-c1ccnc(N[C@@H](CO)C(C)C)n1 | 36.7 |
| Cc1cncc(C(=O)N2CCO[C@H]3[C@H](OCCN(C)C)CC[C@@H]32)c1 | 14.5 |
| CCOCCN1CCN(Cc2csc(-c3cnn(C)c3)n2)CC1 | -22.1 |
| Cc1cc(NC(=O)NCC2COc3ccccc3C2)no1 (stereo not given) | 40 |
| CSc1ccccc1C(=O)NCCC(O)c1ccco1 (stereo not given) | 45.7 |
| Cc1cccc(CN2CCn3c(C(=O)N(C)C)cnc3C2)c1 | 50.9 |
| COc1ccc(C2CCCN2Cc2cnn(C)c2)cc1 (stereo not given) | 34.5 |
| Cc1ncc(CNC(=O)NCC(C)Oc2ccccc2F)s1 (stereo not given) | -47.3 |
| Cc1ccc(O)c(C(=O)N2CCCC2CC(=O)c2cnn(C)c2)c1 (stereo not given) | 50.2 |
| CC1(CO)COC(Cc2ccc(Cl)cc2)=N1 (stereo not given) | 0.29 |
| Cc1nn(C)c2ncnc(NCC(O)CN3CCCCC3)c12 (stereo not given) | 7.3 |
| CCc1nc(C2CCCN2CCCS(=O)(=O)c2ccccc2)no1 (stereo not given) | 51.2 |
| C(=C\c1ccccc1)/CNCC1CCc2nncn2C1 (stereo not given) | 17.1 |
| CC(C)n1nc(CN(C)C)c2c1CN(CC1CC1)CC2 | 20.1 |
| c1coc(CNCC2Cn3nncc3CO2)c1 (stereo not given) | 62.9 |
| Cc1cccc(NC(=O)Cn2ncc(SCC(N)=O)c(Cl)c2=O)c1C | 50.5 |
| CN1CCNC(=O)C12CCN(Cc1ccco1)CC2 | 36.9 |
| c1cnnc(N2CCCC(NCc3nc(-c4ccsc4)no3)C2)c1 (stereo not given) | 59.3 |
| Cc1ccc(S(=O)(=O)N2CC[C@H]3CO[C@H](CN(C)C)[C@H]3C2)cc1 | 32.2 |
| O=C(C1CC=CC1)N1CCCn2nnc(CNc3ncccn3)c2C1 | 29.5 |
| CCCOC1CCCN(C(=O)c2csc(S(N)(=O)=O)c2)C1 (stereo not given) | 0.991 |
| NC(=O)CSc1nccc(-c2ccc3c(c2)OCO3)n1 | -22.6 |
